This is an account of results in publication PMC5700166.

In this experiment the target is T1, GST-Nv-NF-kB (Cys allele) (Nematostella vectensis, UniProt E5G601 2-411).
T1 sequence: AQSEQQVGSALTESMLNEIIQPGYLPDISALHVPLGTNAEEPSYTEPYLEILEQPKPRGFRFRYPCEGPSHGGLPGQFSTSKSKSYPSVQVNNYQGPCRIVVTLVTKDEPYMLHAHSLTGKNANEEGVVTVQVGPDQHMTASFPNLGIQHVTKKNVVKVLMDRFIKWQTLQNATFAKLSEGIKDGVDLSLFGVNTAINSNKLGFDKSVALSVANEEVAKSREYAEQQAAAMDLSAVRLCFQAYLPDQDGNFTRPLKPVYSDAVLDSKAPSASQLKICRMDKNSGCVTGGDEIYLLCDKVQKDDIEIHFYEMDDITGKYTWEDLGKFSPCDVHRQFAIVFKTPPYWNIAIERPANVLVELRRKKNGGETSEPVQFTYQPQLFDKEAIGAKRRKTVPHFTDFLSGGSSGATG
In words: protein-binding microarray (PBM); PBM: ~300 nM protein, 6 mM HEPES pH 7.8, 80 mM KCl, 0.5 mM EDTA, 0.5 mM EGTA, 6% glycerol, 35 ng/ul poly-dIdC, 1% milk, 1 h, room temperature; Ap Aiptasia and Nv Nematostella (sea anemones) / Co Capsaspora / Aq Amphimedon (sponge) / Dm Drosophila / Hu human; RHD is the Rel homology domain; high values mean tight binding. Conditions: dsDNA, one strand shown.
The sequence “CCGATTAACATCAAAATTTTCCCTGATGTTAATCGGGTCTTGATTCGCTTGACGCTGCTG” showed a binding signal of 8.54 z-score.
With “CCGATTAACATCAAGTTTTCCCCTGATGTTAATCGGGTCTTGATTCGCTTGACGCTGCTG” the figure was 8.76 z-score; with “CCGATTAACATCAAGGGAAATTCTGATGTTAATCGGGTCTTGATTCGCTTGACGCTGCTG”, 8.12 z-score.
The same measure for “CCGATTAACATCAAATTCCCACATGATGTTAATCGGGTCTTGATTCGCTTGACGCTGCTG”: 3.53 z-score; for “CCGATTAACATCAATGGGATTTCTGATGTTAATCGGGTCTTGATTCGCTTGACGCTGCTG”: 2.72 z-score.
The same measure for “CCGATTAACATCAAGGGGGTATCTGATGTTAATCGGGTCTTGATTCGCTTGACGCTGCTG”: 4.44 z-score.
“CCGATTAACATCAAAATTCCCTATGATGTTAATCGGGTCTTGATTCGCTTGACGCTGCTG” yielded a binding signal of 8.05 z-score.
The sequence “CCGATTAACATCAGAAGTGGGAATGATGTTAATCGGGTCTTGATTCGCTTGACGCTGCTG” displayed a binding signal of 2 z-score.
In the case of “CCGATTAACATCAGGGGGAACCATGATGTTAATCGGGTCTTGATTCGCTTGACGCTGCTG”, the binding signal was 6.04 z-score.
The same measure for “CCGATTAACATCAAGGTTTCCCCTGATGTTAATCGGGTCTTGATTCGCTTGACGCTGCTG”: 8.19 z-score.
With “CCGATTAACATCAGGGAATAACCTGATGTTAATCGGGTCTTGATTCGCTTGACGCTGCTG” the figure was 6.79 z-score.
The same measure for “CCGATTAACATCAGTATTTCCCATGATGTTAATCGGGTCTTGATTCGCTTGACGCTGCTG”: 3.64 z-score; for “CCGATTAACATCAGGGGATTCGATGATGTTAATCGGGTCTTGATTCGCTTGACGCTGCTG”: 5.21 z-score; for “CCGATTAACATCATGGGGAAAAATGATGTTAATCGGGTCTTGATTCGCTTGACGCTGCTG”: 6.62 z-score.
Consider “CCGATTAACATCAACATTCCCCCTGATGTTAATCGGGTCTTGATTCGCTTGACGCTGCTG”, for which the binding signal was found to be 8.25 z-score.
As to “CCGATTAACATCAACAATTTCCCTGATGTTAATCGGGTCTTGATTCGCTTGACGCTGCTG”, the binding signal came to 5.04 z-score.
With “CCGATTAACATCAAAAAACCCCTTGATGTTAATCGGGTCTTGATTCGCTTGACGCTGCTG” the figure was 8.78 z-score.
With “CCGATTAACATCACGGGGATTTCTGATGTTAATCGGGTCTTGATTCGCTTGACGCTGCTG” the figure was 9.87 z-score; with “CCGATTAACATCACTTTTTCCCCTGATGTTAATCGGGTCTTGATTCGCTTGACGCTGCTG”, 7.44 z-score; with “CCGATTAACATCAGCGGGAATCCTGATGTTAATCGGGTCTTGATTCGCTTGACGCTGCTG”, 3.26 z-score.
The same measure for “CCGATTAACATCAGATTTTCCCATGATGTTAATCGGGTCTTGATTCGCTTGACGCTGCTG”: 5.14 z-score; for “CCGATTAACATCACCCTGGGAAATGATGTTAATCGGGTCTTGATTCGCTTGACGCTGCTG”: 1.49 z-score.
Take “CCGATTAACATCAGGGGGACTAATGATGTTAATCGGGTCTTGATTCGCTTGACGCTGCTG”: the binding signal stood at 4.36 z-score.
With “CCGATTAACATCAAGGGGATCCCTGATGTTAATCGGGTCTTGATTCGCTTGACGCTGCTG” the figure was 6.41 z-score.
With “CCGATTAACATCACGGGATTCCCTGATGTTAATCGGGTCTTGATTCGCTTGACGCTGCTG” the figure was 6.23 z-score.
The same measure for “CCGATTAACATCAGGGGGTTCTATGATGTTAATCGGGTCTTGATTCGCTTGACGCTGCTG”: 5.57 z-score; for “CCGATTAACATCAAAAATCCCCTTGATGTTAATCGGGTCTTGATTCGCTTGACGCTGCTG”: 12.3 z-score; for “CCGATTAACATCAAAAATACCCTTGATGTTAATCGGGTCTTGATTCGCTTGACGCTGCTG”: 9.05 z-score.
“CCGATTAACATCAAAGCTTCCCCTGATGTTAATCGGGTCTTGATTCGCTTGACGCTGCTG” gave a binding signal of 6.28 z-score.
With “CCGATTAACATCAACTTCCCCCCTGATGTTAATCGGGTCTTGATTCGCTTGACGCTGCTG” the figure was 6.37 z-score; with “CCGATTAACATCAGAAAATACCCTGATGTTAATCGGGTCTTGATTCGCTTGACGCTGCTG”, 8.27 z-score.
The same measure for “CCGATTAACATCAAAAAGACCCCTGATGTTAATCGGGTCTTGATTCGCTTGACGCTGCTG”: 4.44 z-score.
In the case of “CCGATTAACATCAGGGAATCCCATGATGTTAATCGGGTCTTGATTCGCTTGACGCTGCTG”, the binding signal stood at 4.92 z-score.
As for “CCGATTAACATCAAGGGGTTTTCTGATGTTAATCGGGTCTTGATTCGCTTGACGCTGCTG”, the binding signal stood at 7.5 z-score.
In turn, “CCGATTAACATCAAAGTCCCGGGTGATGTTAATCGGGTCTTGATTCGCTTGACGCTGCTG” returned a binding signal of 3.61 z-score.
With “CCGATTAACATCAGGGACTTTTATGATGTTAATCGGGTCTTGATTCGCTTGACGCTGCTG” the figure was 9.97 z-score; with “CCGATTAACATCAGGCAACCCCCTGATGTTAATCGGGTCTTGATTCGCTTGACGCTGCTG”, 3.96 z-score.
The same measure for “CCGATTAACATCAGGGGGGTAACTGATGTTAATCGGGTCTTGATTCGCTTGACGCTGCTG”: 4.16 z-score.
With “CCGATTAACATCAGGGGGGACTATGATGTTAATCGGGTCTTGATTCGCTTGACGCTGCTG” the figure was 5.17 z-score.
Consider “CCGATTAACATCAGGGAAAATAATGATGTTAATCGGGTCTTGATTCGCTTGACGCTGCTG”, for which the binding signal turned out to be 6.84 z-score.
